In PubChem BioAssay AID488890 (Southern Research Specialized Biocontainment Screening …, 2010) one finds inhibition data, which are given here for 36 compounds.

The campaign covered roughly 320,000 compounds. About 1,300 (0.41%) were called active. Roughly 3% stayed inconclusive and do not appear here. The rule behind the calls is not given here. These entries were drawn from the full list. Results with a measured potency or affinity are listed apart.

The experiment can be described thus: growth inhibition of non-replicating M. tuberculosis (AID 488890).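 Note: plate controls were DMSO cells for no effect and high antibiotic wells for full effect.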 Particulars: Mycobacterium tuberculosis non-replicating, at 25 µM, stronger effect = higher value.
As usually defined, the inhibition is the relative decrease from the control value, in per cent. `CC1CC(c2ccccc2)n2nc(NC(=O)c3ccco3)nc2N1` (stereo unspecified): the inhibition was found to be 3.85%.
With `CC1CCCC(NC(=O)CCCn2ncn3c(cc4occc43)c2=O)C1C` (stereo unspecified), the inhibition is -13.3%.
As for `CC1Cc2ccccc2N1C(=O)c1ccc(N2CCCCC2)c([N+](=O)[O-])c1` (stereo unspecified), the figure is 20.8%; as for `Cc1ccc2sc3ccc(NC(=O)c4ccccc4Cl)cc3c(=O)c2c1`, -1.36%.
`Cc1ccc(C(=O)N[C@H](C(=O)NC2CCCCC2)C(C)C)cc1`: the inhibition was found to be 15.5%.
As for `Cc1ccc(C(=O)N[C@H](C(=O)NC2CCCCCCC2)C(C)C)cc1`, the figure is -6.5%; as for `CN(C)c1cc[n+](CC(=O)N2c3ccccc3Sc3ccccc32)cc1`, 6.94%; as for `CC1(c2cc(C(F)(F)F)n3nc(C(=O)O)cc3n2)CC1`, -1.85%.
With `Fc1ccc(Oc2cnc3ccccc3n2)cc1`, the inhibition is 75.1%.
As for `CCC(=O)Nc1nc2ccccc2n1CCN(C)C`, the figure is 28.6%; as for `CCC(=O)Nc1nc2ccccc2n1CCN1CCOCC1`, 2.63%; as for `CCn1c(NCc2ccccc2Cl)nc2ccccc21`, 26.2%.
Turning to `CCS(=O)(=O)c1nc2ccccc2n1Cc1ccccc1Cl`, the inhibition was found to be 17.3%.
In the case of `Cc1nc2ccccc2n1Cc1ccc(Cl)cc1`, the inhibition stood at 16.2%.
`CCC(=O)Nc1nc2ccccc2n1CCN(CC)CC`: the inhibition was 12.6%.
Take `Cc1ccc(CNC(=O)c2nnn(-c3cccc(C)c3)c2N)cc1`: the inhibition was determined as 27.4%.
Take `O=c1c2ccccc2nnn1COc1ccc(F)cc1Cl`: the inhibition was determined as 33%.
With `N#CC(C#N)=C1NC2(CCCCC2)Cc2ccccc21`, the inhibition is -7.74%.
`CN(CC(=O)Nc1cccc(F)c1)C(=O)c1ccc(C2SCCS2)cc1`: the inhibition was 16%.
On to `COc1ccc(NC(=O)c2cnc(SCC(=O)NCCc3ccccc3)n(C)c2=O)cc1`, for which the inhibition was -6.78%.
As for `COc1ccccc1C(=O)N(CCC1CCCN1C)c1nc2ccccc2s1` (stereo unspecified), the inhibition stood at 12.9%.
The figure for `CCCCn1c(N)c(N(CCOC)C(=O)c2sc3cc(F)ccc3c2Cl)c(=O)[nH]c1=O` is -5.03%; for `NS(=O)(=O)c1ccc(NC(=O)COC(=O)COc2ccc3ccccc3c2)cc1` it is 34.3%; for `O=C(CSc1n[nH]c(=O)n1Cc1ccco1)Nc1ccccc1` it is -4.65%.
Take `CCN1C(=O)C(CC(=O)Nc2ccc(Br)cc2)N(CCCc2ccccc2)C1=S` (stereo unspecified): the inhibition was found to be 41.5%.
As for `Cc1ccc(NC(=O)O/N=C/c2ccc(F)cc2)cc1`, the figure is 4.77%; as for `O=C(Nc1ccccc1)ON=C1CCCC1`, 69.3%.
The figure for `O=C(COc1cc2oc(=O)c3c(c2cc1Cl)CCC3)Nc1cccnc1` is 5.55%.
For `Cc1ccc(-c2cc(C(F)F)nc(N3CCC(C)CC3)n2)cc1`, the inhibition came out at 8.45%.
As to `Cc1cc(NC(=O)CCS(=O)(=O)c2nc(-c3ccccc3)cc(C(F)(F)F)n2)no1`, the inhibition was 41.1%.
As for `CCOC(=O)CSc1nc(-c2ccccc2)cc(C(F)(F)F)n1`, the figure is 69.6%.
For the compound `COc1ccccc1-c1cc(C(F)(F)F)nc(S(=O)(=O)CCCC(=O)O)n1`, the inhibition turned out to be 44.3%.
As for `Cc1ccc(-c2cc(C(F)F)nc(N3CCOCC3)n2)cc1`, the inhibition was 17.6%.
In the case of `CCOC(=O)CCSc1nc(-c2ccccc2)cc(C(F)(F)F)n1`, the inhibition was 8.6%.
The figure for `COc1ccc(-c2cc(C(F)(F)F)nc(N)n2)cc1` is 6.01%.
With `COc1ccc(-c2cc(C(F)(F)F)nc(S(=O)(=O)CCC(=O)N3CCOCC3)n2)cc1`, the inhibition turned out to be 79%.
